Bioassay records (PubChem)
Hits are enriched below; roughly 14% of the tested compounds scored in any of these assays.
LASV entry inh: inhibitors of Lassa virus binding or cell entry | Lassa virus pseudotype entry inhibition, cell reporter | Potency, µM (titrated, usually from 37.9 µM), inactives show at the top dose activity change, negative = inhibition, hits mostly inhibitors | actives 1.2% (n = 300,000); calls by dose curve; tested in HEK293 cells; further: potency means the concentration at half of the fitted maximal effect; nearly all actives have a fitted effect of over 50% in size
HCMV antiviral: blocks human cytomegalovirus replication; HFF cells, HCMV-luciferase reporter, 72 h; hits give low values; activity change, negative = inhibition, % at 57.5 µM; actives 4.5% (n = 410,000); AID 1259415; in the data active means activity change below about -60%; inconclusive means no clear call, values can overlap the other calls; inactive means above about -39%
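Cell-based, HFFs, 1000 cells/well, 16 h 37C; cpds in DMSO + HCMV-luc, MOI 1 PFU/cell; 72 h 37C; OneGlo luminescence after 5 min RT; norm. to buffer vs Salinomycin 10uM.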
Marburg entry inh: Marburg virus entry inhibition | Marburg virus pseudotyped entry inhibition, cell reporter | Potency, µM (highest dose often 37.8 µM), for the others: at the top dose activity change, negative = inhibition, usual class: inhibitors | actives 1.8% (n = 300,000) | AID 540276; calls by dose curve; tested in HEK293 cells; further: potency means the concentration at half of the fitted maximal effect
HCV inhibitor: HCV inhibition; Huh7.5.1 HCVcc-Cre infection, luciferase reporter, 44 h; Potency, µM (titrated, usually from 41.8 µM), for inactives: top-dose activity change, negative = inhibition, hits mostly inhibitors; actives 3.4% (n = 340,000); AID 651820; further: potency means the concentration at half of the fitted maximal effect
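Compounds are dispensed onto cells plated 4 h earlier at 1,000 per well, with HCVcc-Cre virus (about 0.5 moi) added next. Following 44 h of culture, luminescent signal is measured for 15 sec after 15 min with substrate at room temperature.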
Pf growth 48h: P. falciparum growth inhibition at 48 hours (one generation). P. falciparum luciferase growth in erythrocytes, 48 h. Potency, µM (doses to about 28.7 µM), for the others: top-dose activity change, negative = inhibition, usual class: inhibitors. actives 5.9% (n = 310,000); further: potency means the concentration at half of the fitted maximal effect
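Here the parasites carry a stable luciferase gene and grow inside erythrocytes in Albumax-based RPMI medium with compound for one erythrocytic cycle. Activity is scored as loss of luminescent signal.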
Pf growth 96h: inhibits malaria parasite growth, 96 h; AID 504834; actives 6.9% (n = 320,000); Potency, µM (titrated, usually from 28.7 µM), for inactives: at the top dose activity change, negative = inhibition, usual class: inhibitors; P. falciparum luciferase reporter growth, 96 h; further: potency means the concentration at half of the fitted maximal effect
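P. falciparum expressing integrated firefly luciferase, in erythrocytes at 2% hematocrit, 0.05% parasitemia, incubated with compounds 96 h at 37 C, 5% CO2. Growth inhibition read as loss of luminescence; two-generation exposure targets delayed-death apicoplast inhibitors.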
* marks the source's active call; other numbers are inactive results; ? = inconclusive; . = no result shown; [ ] = remark or other dose. Unless noted, the call rests on the fitted dose curve; in most records, active means well fitted inhibition curve with a large enough effect; inconclusive means small, poorly fitted or top-dose-only effect, or another doubt; inactive means no such curve, though single readings can be large or run the other way. On the % scale 0 is the no-effect control and ±100 the full control effect.

SMILES | LASV entry inh | HCMV antiviral | Marburg entry inh | HCV inhibitor | Pf growth 48h | Pf growth 96h
COCCNC(=O)C(c1ccc(C)o1)N(C(=O)c1snc(C(N)=O)c1N)c1ccc(C)c(C)c1 (stereo not drawn) | 2.5% | -65.2* | -1.8% | -23.5% | ? | 3.4%
N#Cc1c(N)nc(SCc2ccccn2)c(C#N)c1-c1cccs1 | ? | -68.5* | 1.0% | ? | ? | .
CCc1nn2c(=O)cc(COC(=O)c3ccc(NC(=O)CCc4ccccc4)cc3)nc2s1 | 10.1%[46.1 µM] | -21.7 | . | . | . | .
Cc1ccc(N(C[C@@H](O)CN(C)C)S(=O)(=O)c2ccccc2)cc1 | . | . | 1.1% | . | . | .
NC(=O)CSc1nnc(Cn2cnc3ccccc32)o1 | . | -5.6 | . | 3.0% | 54.3% | 69.3%
COCCCn1c(=O)c2ccccc2n(Cc2ccccc2C)c1=O | 21.7% | -27.0 | 22.6% | -18.9% | -8.2% | -1.8%
C/C(=N\Oc1cccc(F)n1)c1ccc(Cl)cc1Cl | ? | -34.2 | -5.1% | -4.0% | -15.1% | .
CCCCc1cn([C@@H](CCCCNC(=O)OC(C)(C)C)C(=O)N2CCN(C(=O)OC(C)(C)C)CC2)nn1 | . | 49.0 | . | 13.9% | 14.7µM* | 10.4µM*
Cc1cc(N)ccc1-n1c(C)ccc1C | -8.9% | -7.3 | -29.0% | 0.6% | 7.38µM* | 10.9%
Cn1nc(C(F)(F)F)c(C(=O)Nc2ccc(F)cc2F)c1Sc1cccc(C(F)(F)F)c1 | -0.6% | 33.3 | ? | -28.7% | 9.28µM* | 8.28µM*
CCOc1ccccc1N(CC(=O)Nc1ccc2c(c1)OCCO2)S(C)(=O)=O | 4.2% | -28.6 | -1.0% | 6.4% | -8.0% | 4.15µM*
Cc1ccc(-c2cc(-c3ccc(C)cc3)[n+](-c3ccccc3)c(-c3ccc(C)cc3)c2)cc1 | . | . | . | 25.1µM* | 0.294µM* | 0.294µM*
NC(=O)c1nsc(C(=O)N(c2ccccc2F)C(C(=O)NCc2ccccc2)c2ccc(O)cc2)c1N (stereo not drawn) | . | -8.3 | -21.6%[46.1 µM] | ? | ? | 21.8%
CC(C)[C@H]1COCCS(=O)(=O)N1Cc1ccccc1-c1cccc2c1oc1ccccc12 | . | -20.8 | ? | 12.6µM* | . | .
CCN(CC)C(=O)[C@H]1C[C@H](CC(=O)NCCc2ccccn2)C(=O)N2CCc3c([nH]c4cc(CCC(=O)N(C)C)ccc34)[C@]12C | . | 20.9 | . | 11.2% | . | .
Nc1ccc2nc(-c3ccccc3)c(-c3ccccc3)nc2c1 | -16.8% | 46.8 | -9.8%[46.1 µM] | 12.9% | -1.1% | ?
Cc1cc(S(=O)(=O)Nc2cc3c(cc2NCc2ccccc2)n(C)c(=O)n3C)ccc1F | 19.2%[46.1 µM] | -20.6 | 4.1%[46.1 µM] | . | . | .
Cc1c(CC(=O)N2C[C@H]3C[C@@H](C2)c2cccc(=O)n2C3)c(=O)oc2cc3occ(C(C)(C)C)c3cc12 | . | -25.6 | . | 8.6% | -26.9% | 8.28µM*
C=CCSc1nccc(-c2nn(-c3ccc(C)cc3)ccc2=O)n1 | 3.16µM* | -17.4 | ? | ? | 14.9% | ?
CCCOc1ccc(N2C(=O)CC(SC(=N)N3N=C(c4ccccc4)CC3c3ccccc3)C2=O)cc1 (stereo not drawn) | . | 61.0 | . | ? | 2.33µM* | -21.6%
c1ccc(OCCN2CCNCC2)cc1 | -1.3%[46.1 µM] | 8.1 | 9.8%[46.1 µM] | -7.6% | . | .
CC(C)NC(=O)N(C)C[C@H]1Oc2ccc(NC(=O)C3CC3)cc2C(=O)N([C@H](C)CO)C[C@@H]1C | . | -11.9 | . | 16.8% | . | .
CCOC(=O)NCc1ccc(S(=O)(=O)Nc2ccccc2C)cc1 | -2.3% | 8.6 | -18.6% | -1.4% | . | 13.1µM*
COC(=O)C1=C(c2cccc(C#N)c2)C[C@@H]2CC[C@H]1N2C(=O)NCCc1ccccc1 | . | -0.6 | . | ? | ? | ?
Cc1ccc(-n2ccnc2SCC(=O)c2c(N)n(C3CC3)c(=O)[nH]c2=O)cc1C | . | 0.0 | . | 2.1% | ? | ?
SMILES | LASV entry inh | HCMV antiviral | Marburg entry inh | HCV inhibitor | Pf growth 48h | Pf growth 96h
O=C(c1cc(-c2ccc(Cl)cc2Cl)on1)N1CCCC1 | 3.55µM* | -20.5 | ? | -5.2% | 50.9% | ?
COc1cccc(NC(=O)NC2(C(F)(F)F)Oc3ccccc3O2)c1 | -18.9% | 29.9 | 8.2µM* | ? | ? | 47.3%
CCOC(=O)[C@]12CCCC=C1N(Cc1ccc(Cl)cc1Cl)C(=O)[C@H](CC(=O)NCC1CCCCC1)C2 | . | -12.6 | . | . | . | .
CC(=O)CC1c2cc(F)ccc2C=C(c2ccsc2)N1c1ccc(-c2ccc(C(N)=O)cc2)cc1 (stereo not drawn) | . | -6.3 | . | . | . | .
O=C(N/N=C/c1cc(Br)cc(Cl)c1O)c1ccc2c(c1)OCO2 | ? | 1.0 | ? | 12.6µM* | . | .
Oc1ccc2c3c1OC1c4oc5ccccc5c4C[C@@]4(O)[C@@H](C2)N(CC2CC2)CC[C@]314 (stereo partly drawn) | . | -61.4* | . | -5.4% | . | .
COC(=O)CSc1nc(-c2ccc(F)cc2)cc(C(F)(F)F)n1 | 18.0%[46.1 µM] | 1.4 | ? | 1.5% | -5.9% | -19.5%
O=c1[nH]c(=S)[nH]c2c1C(c1ccc(F)cc1)OC(CCc1ccccc1)C2 (stereo not drawn) | . | -0.9 | . | . | . | .
O=C(Nc1ccc(F)cc1F)c1c(C(F)(F)F)ccnc1Oc1ccc(Cl)cc1 | -22.9% | 13.2 | ? | 8.6% | ? | ?
CCCN(S(=O)(=O)c1ccc(OCC)cc1)S(=O)(=O)c1cccs1 | -31.5% | -15.2 | -57.6% | ? | 10.4µM* | ?
CC(C)=CCC/C(C)=C/CO/N=C1/C[C@@H](O)[C@@H](O)[C@@H]2[C@@H]3C(=O)N(Cc4ccc5c(c4)OCO5)C(=O)[C@H]3CC[C@H]12 | . | . | -43.7%[14.2 µM] | . | . | .
CCN(CC)C(=O)C1CCCN(c2ncnc3c2cnn3-c2ccc(Cl)cc2)C1 (stereo not drawn) | . | -67.6* | . | ? | 33.0% | 92.2%
C[C@]12c3[nH]c4ccccc4c3CCN1C(=O)C(CC(=O)NCCCn1ccnc1)C[C@@H]2C(=O)N1CCCCC1 (stereo partly drawn) | . | -14.4 | . | 56.2% | . | .
C[C@H](CO)N1C[C@H](C)[C@H](CN(C)S(=O)(=O)c2cccs2)Oc2ncc(-c3cc4ccccc4o3)cc2C1=O | . | -1.5 | . | . | . | .
COc1ccc(CN2C(=O)C(n3c(C)ccc3C)c3cccc(F)c32)cc1 (stereo not drawn) | . | -33.7 | . | . | . | .
O=C(CSc1nc(-c2ccc(F)cc2)cc(C(F)(F)F)n1)NCc1cccs1 | 2.5% | 7.8 | 2.4% | 8.7% | -7.8% | 3.29µM*
OC(CN1CCN(C(c2ccccc2)c2ccccc2)CC1)c1ccc(Br)cc1 (stereo not drawn) | . | -30.3 | . | ? | . | 1.31µM*
Cc1cccc(N(C)S(=O)(=O)c2ccc(-c3cnc(C4CC4)o3)cc2)c1 | . | -97.6* | . | ? | -0.1% | 14.7µM*
Cc1ccc(S(=O)(=O)N2CCOCC2)cc1NC(=O)c1cc(-c2ccccn2)nc2ccccc12 | . | -69.8* | . | ? | 9.28µM* | ?
COc1cccc(NC(=S)Nc2cc(C)cc(C)n2)c1 | 7.7% | -66.8* | ? | ? | 121.9% | 91.0%
CCOC1(OCC)C(c2ccc(Cl)cc2)C(C#N)(C#N)C1(OCC)OCC (stereo not drawn) | 20.6µM* | ? | ? | -25.2% | 30.4% | -2.1%[5.75 µM]
CCn1c(C)c(C2N3CC4(C)CN2CC(C)(C3)C4=O)c2ccccc21 (stereo not drawn) | ? | 4.1 | -11.6%[46.1 µM] | . | . | .
O=C(N/N=C/c1cc2c(cc1Cl)OCO2)c1cccc(Br)c1 | . | 30.0 | . | ? | ? | ?
